Results taken from PubChem BioAssay AID1159580 (chemical genetic matrix, 2015).
Several values for one entry are separate records, joined by “and”; a condition that tells them apart may be missing. Identical values can stand only once. Out of some 5,500 compounds screened, about 2,000 (36%) were called active. Not shown: some 18% with an inconclusive outcome. Rule as the data show it: active = normalized growth mostly below about 0.91 (no sharp cut-off); inconclusive = no clear call, values can overlap the other calls; inactive = mostly above about 0.92. Some of the results follow.

Assay: chemical genetic growth profiling, strain panel (AID 1159580);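 also: tested at 20 µM; growth read once vehicle control cultures reached saturation at 30 °C; 1 = growth at the plate median or of vehicle wells; lower values mean less growth of the strain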
Settings: growth OD

Measured: normalized growth

COc1cc(Cc2cnc(N)nc2N)cc(OC)c1OC
inactive: S. cerevisiae deletion strains, locus YJR075W, strain HOC1, stronger effect = lower value 1.01 | S. cerevisiae deletion strains, locus YKL009W, strain mrt4, stronger effect = lower value 1.04 | S. cerevisiae deletion strains, locus YKL068W, stronger effect = lower value 0.986 | S. cerevisiae deletion strains, locus YKL085W, strain MDH1 (second series), stronger effect = lower value 1.03 | S. cerevisiae deletion strains, locus YKL085W, strain MDH1, stronger effect = lower value 1.03 | S. cerevisiae deletion strains, locus YKL160W, strain elf1, stronger effect = lower value 1.01 | S. cerevisiae deletion strains, locus YKL190W, strain CNB1, stronger effect = lower value 1.01 | S. cerevisiae deletion strains, locus YKR001C, strain vps1, stronger effect = lower value 0.989 | S. cerevisiae deletion strains, locus YKR026C, strain gcn3, stronger effect = lower value 1 | S. cerevisiae deletion strains, locus YKR091W, strain srl3, stronger effect = lower value 1.01 | S. cerevisiae deletion strains, locus YLL001W, strain dnm1, stronger effect = lower value 0.993 | S. cerevisiae deletion strains, locus YLL026W, stronger effect = lower value 1.01 | S. cerevisiae deletion strains, locus YLL041C, strain sdh2, stronger effect = lower value 1.01 | S. cerevisiae deletion strains, locus YLR027C, strain aat2, stronger effect = lower value 1.01 | S. cerevisiae deletion strains, locus YLR039C, strain RIC1, stronger effect = lower value 1.03 | S. cerevisiae deletion strains, locus YLR058C, strain SHM2, stronger effect = lower value 1 | S. cerevisiae deletion strains, locus YLR102C, strain apc9, stronger effect = lower value 0.994 | S. cerevisiae deletion strains, locus YLR113W, strain HOG1, stronger effect = lower value 0.994 | S. cerevisiae deletion strains, locus YLR221C, strain rsa3, stronger effect = lower value 0.998 | S. cerevisiae deletion strains, locus YLR258W, strain gsy2, stronger effect = lower value 1.02 | S. cerevisiae deletion strains, locus YLR262C, strain YPT6 (second series), stronger effect = lower value 1.01 | S. cerevisiae deletion strains, locus YLR262C, strain YPT6, stronger effect = lower value 1.03 | S. cerevisiae deletion strains, locus YLR268W, strain sec22, stronger effect = lower value 0.978 | S. cerevisiae deletion strains, locus YLR320W, strain mms22, stronger effect = lower value 1.02 | S. cerevisiae deletion strains, locus YLR330W, strain CHS5, stronger effect = lower value 1 | S. cerevisiae deletion strains, locus YLR342W, strain FKS1 (second series), stronger effect = lower value 0.992 | S. cerevisiae deletion strains, locus YLR342W, strain FKS1, stronger effect = lower value 1 | S. cerevisiae deletion strains, locus YLR357W, strain rsc2, stronger effect = lower value 0.998 | S. cerevisiae deletion strains, locus YLR370C, strain arc18, stronger effect = lower value 1.01 | S. cerevisiae deletion strains, locus YLR371W, strain rom2, stronger effect = lower value 0.991 | S. cerevisiae deletion strains, locus YLR384C, strain iki3, stronger effect = lower value 1.02 | S. cerevisiae deletion strains, locus YLR418C, strain cdc73, stronger effect = lower value 0.961 | S. cerevisiae deletion strains, locus YML016C, strain PPZ1, stronger effect = lower value 0.994 | S. cerevisiae deletion strains, locus YML032C, strain rad52, stronger effect = lower value 0.981 | S. cerevisiae deletion strains, locus YML120C, strain ndi1, stronger effect = lower value 1.02 | S. cerevisiae deletion strains, locus YML124C, strain tub3, stronger effect = lower value 0.991 | S. cerevisiae deletion strains, locus YMR058W, strain fet3, stronger effect = lower value 1 | S. cerevisiae deletion strains, locus YMR078C, strain ctf18, stronger effect = lower value 0.987 | S. cerevisiae deletion strains, locus YMR125W, strain sto1, stronger effect = lower value 1.04 | S. cerevisiae deletion strains, locus YMR129W, stronger effect = lower value 1.01 | S. cerevisiae deletion strains, locus YMR205C, strain PFK2, stronger effect = lower value 1.03 | S. cerevisiae deletion strains, locus YMR223W, strain ubp8, stronger effect = lower value 1.01 | S. cerevisiae deletion strains, locus YMR231W, strain pep5, stronger effect = lower value 1.02 | S. cerevisiae deletion strains, locus YMR263W, strain SAP30, stronger effect = lower value 1 | S. cerevisiae deletion strains, locus YMR307W, strain GAS1, stronger effect = lower value 1.03 and 1 | S. cerevisiae deletion strains, locus YNL067W, strain RPL9B, stronger effect = lower value 1 | S. cerevisiae deletion strains, locus YNL071W, strain lat1, stronger effect = lower value 1.01 | S. cerevisiae deletion strains, locus YNL128W, strain TEP1, stronger effect = lower value 0.998 | S. cerevisiae deletion strains, locus YNL153C, strain GIM3, stronger effect = lower value 0.991 | S. cerevisiae deletion strains, locus YNL175C, strain NOP13, stronger effect = lower value 0.937 | S. cerevisiae deletion strains, locus YNL183C, strain NPR1, stronger effect = lower value 0.934 | S. cerevisiae deletion strains, locus YNL197C, strain WHI3, stronger effect = lower value 0.956 | S. cerevisiae deletion strains, locus YNL209W, strain ssb2, stronger effect = lower value 1.01 | S. cerevisiae deletion strains, locus YNL224C, strain SQS1, stronger effect = lower value 0.981 | S. cerevisiae deletion strains, locus YNL233W, strain BNI4, stronger effect = lower value 1.01 | S. cerevisiae deletion strains, locus YNL248C, strain rpa49, stronger effect = lower value 1.02 | S. cerevisiae deletion strains, locus YNL250W, strain rad50, stronger effect = lower value 0.988 | S. cerevisiae deletion strains, locus YNL271C, strain bni1, stronger effect = lower value 0.985 | S. cerevisiae deletion strains, locus YNL298W, strain CLA4, stronger effect = lower value 0.985 | S. cerevisiae deletion strains, locus YNL307C, strain MCK1, stronger effect = lower value 0.994 | S. cerevisiae deletion strains, locus YNL322C, strain KRE1 (second series), stronger effect = lower value 1.03 | S. cerevisiae deletion strains, locus YNL322C, strain KRE1, stronger effect = lower value 1 and 0.976 | S. cerevisiae deletion strains, locus YNR049C, strain mso1, stronger effect = lower value 1.01 | S. cerevisiae deletion strains, locus YNR052C, strain pop2, stronger effect = lower value 0.986 | S. cerevisiae deletion strains, locus YOL006C, strain TOP1, stronger effect = lower value 0.954 | S. cerevisiae deletion strains, locus YOL012C, strain htz1 0.78 | S. cerevisiae deletion strains, locus YOL147C, strain pex11, stronger effect = lower value 0.996 | S. cerevisiae deletion strains, locus YOR001W, strain rrp6, stronger effect = lower value 1.01 | S. cerevisiae deletion strains, locus YOR061W, strain CKA2, stronger effect = lower value 1 | S. cerevisiae deletion strains, locus YOR069W, strain VPS5, stronger effect = lower value 0.993 | S. cerevisiae deletion strains, locus YOR070C, strain gyp1, stronger effect = lower value 1.01 | S. cerevisiae deletion strains, locus YOR080W, strain dia2, stronger effect = lower value 1.03 | S. cerevisiae deletion strains, locus YOR083W, strain WHI5 (second series), stronger effect = lower value 0.975 | S. cerevisiae deletion strains, locus YOR083W, strain WHI5, stronger effect = lower value 0.999 | S. cerevisiae deletion strains, locus YOR106W, strain vam3, stronger effect = lower value 1.01 | S. cerevisiae deletion strains, locus YOR136W, strain idh2, stronger effect = lower value 0.992 | S. cerevisiae deletion strains, locus YOR144C, strain elg1, stronger effect = lower value 0.989 | S. cerevisiae deletion strains, locus YOR184W, strain ser1, stronger effect = lower value 0.991 | S. cerevisiae deletion strains, locus YOR231W, strain MKK1, stronger effect = lower value 0.993 | S. cerevisiae deletion strains, locus YOR265W, strain rbl2, stronger effect = lower value 1.01 | S. cerevisiae deletion strains, locus YOR270C, strain vph1, stronger effect = lower value 1 | S. cerevisiae deletion strains, locus YOR290C, strain snf2, stronger effect = lower value 1.03 | S. cerevisiae deletion strains, locus YOR316C, strain cot1, stronger effect = lower value 0.994 | S. cerevisiae deletion strains, locus YPL051W, strain arl3, stronger effect = lower value 1 | S. cerevisiae deletion strains, locus YPL055C, strain LGE1, stronger effect = lower value 1.05 and 1.01 | S. cerevisiae deletion strains, locus YPL078C, strain atp4, stronger effect = lower value 1.01 | S. cerevisiae deletion strains, locus YPL106C, strain sse1, stronger effect = lower value 1.04 | S. cerevisiae deletion strains, locus YPL240C, strain hsp82, stronger effect = lower value 1.01 | S. cerevisiae deletion strains, locus YPL241C, strain CIN2, stronger effect = lower value 1 | S. cerevisiae deletion strains, locus YPL256C, strain CLN2, stronger effect = lower value 0.982 | S. cerevisiae deletion strains, locus YPR119W, strain clb2, stronger effect = lower value 0.986 | S. cerevisiae deletion strains, locus YPR141C, strain kar3, stronger effect = lower value 0.987 | S. cerevisiae deletion strains, locus YPR163C, strain tif3, stronger effect = lower value 0.988 | S. cerevisiae deletion strains, locus YPR167C, strain met16, stronger effect = lower value 0.985 | S. cerevisiae deletion strains, strain wtn01, stronger effect = lower value 0.977 | S. cerevisiae strains, strain wild type, stronger effect = lower value 1.01
